KB-3-1 cytotox: KB-3-1 parental cell cytotoxicity; Potency, µM (doses to about 46.1 µM), usual class: cytotoxic; AID 1347075; hit rate 1.4% among 400,000; KB-3-1 viability, CellTiter-Glo ATP luminescence, 72 h; note: % is set by controls: 0 for no effect and ±100 for the full control effect; nearly all actives have a fitted effect of over 60% in size
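Cells are dispensed, compounds pinned in, plates held at 37 °C for 72 h, then CellTiter-Glo is added and luminescence read after 10 minutes. Cell line: parental KB-3-1 in phenol-red-free DMEM, 10% FBS.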
MCF10A rereplic: induces DNA re-replication in MCF 10a normal breast cells | MCF 10A DNA re-replication, Hoechst nuclear intensity, 48 h | Potency, µM (doses to about 46.1 µM), for the others: top-dose activity, positive = re-replication, most hits filed as activators | hit rate 2.9% among 350,000 | AID 624296; note: % of control where 0% means no effect; nearly all actives have a fitted effect of over 50% in size
KB-V1 cytotox: KB-V1 MDR subline cytotoxicity; KB-V1 MDR cells viability, CellTiter-Glo, 72 h; Potency, µM (doses to about 46.1 µM), actives largely listed as cytotoxic; hit rate 3.4% among 400,000; AID 1347076; note: % is set by controls: 0 for no effect and ±100 for the full control effect; nearly all actives have a fitted effect of over 60% in size
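Potencies derive from concentration-effect curves fitted to normalized luminescence (CellTiter-Glo) of KB-V1 cells treated for 72 h at 37 degrees C in phenol-red-free DMEM containing 10% FBS.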
SW480 rerep: inducers of DNA re-replication in SW480 colon cancer cells | SW480 DNA re-replication, Hoechst DNA content imaging, 48 h | Potency, µM (highest dose often 46.1 µM), inactives show top-dose re-replication activation, actives largely listed as activators | hit rate 1.8% among 340,000 | AID 624297; note: % of control where 0% means no effect; nearly all actives have a fitted effect of over 55% in size
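Image-based read-out: total Hoechst fluorescence of nuclei (405 nm excitation, 500-530 nm emission), with hits raising the fraction of high-intensity nuclei. SW480 colon cells incubated 48 hr with compounds at 37 C.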
ELG1 DNA repair: blocks ELG1-dependent DNA repair in HEK293T cells; HEK293T ELG1-luciferase reporter, luminescence, 16 h; DNA damage induced by 5-fluorouridine; Potency, µM (titrated, usually from 46.1 µM), for the others: at the top dose activity change, negative = inhibition, usual class: inhibitors; hit rate 2.3% among 330,000; AID 504467; note: % is set by controls: 0 for no effect and ±100 for the full control effect; nearly all actives have a fitted effect of over 55% in size
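Luminescence from the luciferase reporter, measured 30 min after ONE-Glo reagent at room temperature, was the read-out. Beforehand, 2,000 cells per well were exposed for 16 hr at 37 °C to 5-fluorouridine together with compound or vehicle.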
The depositor's hits bear a star. Only some compounds are listed: those with a hit (about 8.1% of all), similar ones and a draw of the others. Calls come from the whole dose curve; as a rule, active = well fitted curve in the direction sought with a large enough effect; inconclusive = small, poorly fitted or top-dose-only effect, or another doubt; inactive = no such curve, though single readings can be large; an effect the other way counts as inactive or inconclusive. Potency is the fitted concentration of half-maximal effect.

For CCOC(=O)/C(=C/C=C1\Sc2cc(C)c(C)cc2N1CC)C(C)=O the results were KB-3-1 cytotox inconclusive, MCF10A rereplic 21%, KB-V1 cytotox inconclusive, SW480 rerep -9% and ELG1 DNA repair inconclusive.
NC(=O)N/N=C/c1ccc(-c2cccc(C(F)(F)F)c2)o1 was read as KB-3-1 cytotox inconclusive, MCF10A rereplic 4.6µM*, KB-V1 cytotox inactive, SW480 rerep -12% and ELG1 DNA repair -12%.
Cc1ccc(N=Nc2c(=O)[nH]n3c(C)cc(C)nc23)cc1 was read as KB-3-1 cytotox inactive, MCF10A rereplic 0%, KB-V1 cytotox inactive, SW480 rerep -3% and ELG1 DNA repair 10%.
Screening c1ccc2cc3[nH]c(CN4CCOCC4)nc3cc2c1 returned KB-3-1 cytotox inactive, MCF10A rereplic 6%, KB-V1 cytotox inconclusive, SW480 rerep -9% and ELG1 DNA repair inconclusive.
Screening O=C(Nc1ccc2[nH]c(=O)[nH]c2c1)c1ccc([N+](=O)[O-])o1 returned KB-3-1 cytotox inconclusive, MCF10A rereplic 5.8µM*, KB-V1 cytotox inconclusive, SW480 rerep 2.9µM* and ELG1 DNA repair -22%.
`CCOC(=O)C1CCN(Cc2cc(C(C)C)c(O)c(C(C)C)c2)CC1` gave KB-3-1 cytotox inactive, MCF10A rereplic inconclusive, KB-V1 cytotox inconclusive, SW480 rerep 2% and ELG1 DNA repair 9%.
Screening CCOC(=O)c1nnn(-c2nonc2N)c1-c1ccc(OCC)cc1 returned KB-3-1 cytotox inactive, MCF10A rereplic 4%, KB-V1 cytotox inconclusive, SW480 rerep -7% and ELG1 DNA repair -6%.
Screening CCOC(=O)CNc1ccc(C(=O)OCC)cc1[N+](=O)[O-] returned KB-3-1 cytotox inactive, MCF10A rereplic 0%, KB-V1 cytotox inactive, SW480 rerep -17% and ELG1 DNA repair 5%.
Cc1cc(NS(=O)(=O)c2ccc(NC(=O)C(C)N3C(=O)c4ccccc4C3=O)cc2)nc(C)n1 (stereo unspecified) was read as KB-3-1 cytotox inactive, MCF10A rereplic 1%, KB-V1 cytotox inactive, SW480 rerep -1% and ELG1 DNA repair 4%.
`Oc1nc(Nc2ccccc2)sc1/C=C1\C=Nc2ccccc21` gave KB-3-1 cytotox inactive, MCF10A rereplic 21µM*, KB-V1 cytotox inactive, SW480 rerep 16% and ELG1 DNA repair inconclusive.
Screening O=C(NCc1ccc2c(c1)OCO2)c1ccc(CSCc2ccc(Cl)cc2)o1 returned KB-3-1 cytotox inactive, MCF10A rereplic inconclusive, KB-V1 cytotox 21µM*, SW480 rerep -5% and ELG1 DNA repair -21%.
Cc1ccc(-c2csc(=S)n2CC(=O)OCC(=O)NCc2ccco2)cc1 was read as KB-3-1 cytotox inactive, MCF10A rereplic inconclusive, KB-V1 cytotox inconclusive, SW480 rerep -1% and ELG1 DNA repair inconclusive.
`CCOC(=O)c1cnc(SCc2ccc(C(C)(C)C)cc2)nc1N` gave KB-3-1 cytotox 23µM*, MCF10A rereplic 15%, KB-V1 cytotox inconclusive, SW480 rerep 13% and ELG1 DNA repair -4%.
CCn1c(NC(=O)c2ccc(F)cc2)c2ccccc2nc1=O was read as KB-3-1 cytotox inconclusive, MCF10A rereplic 23%, KB-V1 cytotox 10µM*, SW480 rerep -11% and ELG1 DNA repair inconclusive.
For Cc1ccc(C(=O)O)cc1-c1ccc(/C=C2/NC(=O)N(c3ccccc3)C2=O)o1 the results were KB-3-1 cytotox inactive, MCF10A rereplic 13µM*, KB-V1 cytotox inactive, SW480 rerep inconclusive and ELG1 DNA repair 4%.
`O=C(CCc1nc2sc3c(c2c(=O)[nH]1)CCCC3)NCCc1ccc(F)cc1` gave KB-3-1 cytotox inactive, MCF10A rereplic -1%, KB-V1 cytotox inactive, SW480 rerep -9% and ELG1 DNA repair -15%.
Cc1ccc(CN(CC(O)COc2cccc3[nH]cc(C)c23)C(C)(C)C)cc1 (stereo unspecified) was read as KB-3-1 cytotox inactive, MCF10A rereplic 15%, KB-V1 cytotox inactive, SW480 rerep -1% and ELG1 DNA repair -19%.
For CCc1c(C2CC2)ncn1Cc1cccc(-c2ccccc2)c1 the results were KB-3-1 cytotox 15µM* and KB-V1 cytotox inactive.
CCC(=O)Nc1cc2nn(-c3ccc(OC)cc3)nc2cc1C was read as KB-3-1 cytotox inactive, MCF10A rereplic 2%, KB-V1 cytotox inactive, SW480 rerep -1% and ELG1 DNA repair inconclusive.

Screening data deposited in PubChem by National Center for Advancing Translational Sciences (NCATS).
